This is an account of results in PubChem BioAssay (Tox21).

The nature of assay [1]: qHTS RealTime-Glo MT Cell Viability Assay in HEK293 cells - 16 hour (AID 1224872). Also: nearly all actives have a fitted effect of over 50% in size. Also: potency is read from the fitted curve at half-maximal effect. The gist of the method:
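Nonlytic real-time viability readout: viable cells convert prosubstrate to NanoLuc substrate, giving luminescence proportional to live cell number. HEK293, 600 cells/well, compound added after 5 h, continuous culture at 37 C.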
(In general: In qHTS, concentration-response curves come from the screen itself.)

Assay [2] in a line: qHTS RealTime-Glo MT Cell Viability Assay in HepG2 cells - 8 hour (AID 1224873). Also: nearly all actives have a fitted effect of over 55% in size. In short, it runs like this: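 Real-time viability: cells seeded at 600 per well together with NanoLuc and cell-permeant prosubstrate, compounds added after 5 h incubation. Luminescence tracked at 0, 8, 16, 24, 32 and 40 h of exposure.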
The nature of assay [3]: qHTS RealTime-Glo MT Cell Viability Assay in HEK293 cells - 40 hour (AID 1224874). Also: nearly all actives have a fitted effect of over 50% in size. Also: potency is read from the fitted curve at half-maximal effect. The settings on record: RealTime-Glo luminescence; max response: stronger effect = lower value. In short, it runs like this: (§1)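 Viable HEK293 cells reduce a cell-permeant prosubstrate; the product diffuses out and is consumed by NanoLuc in the medium to give light. Compounds went in after a 5 h incubation and plates were read over the treatment course.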

Assay [4] in a line: A CellTox Green Cytotoxicity Assay to monitor cytotoxicity in HEK293 cells - 24 hour (AID 1224875). Also: nearly all actives have a fitted effect of over 45% in size. Also: potency is read from the fitted curve at half-maximal effect. In short, it runs like this: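 Fluorescence intensity, read at 0, 8, 16, 24, 32 and 40 h of compound treatment, reflected dye binding to DNA of dead HEK293 cells; compounds (23 nL, DMSO) were added 5 h after plating cells with reagent.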
Assay [5] can be described thus: A CellTox Green Cytotoxicity Assay to monitor cytotoxicity in HepG2 cells - 16 hour (AID 1224876). Also: nearly all actives have a fitted effect of over 45% in size. Also: potency is read from the fitted curve at half-maximal effect. The gist of the method: (§2)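 Using 1536-well format, dye-containing HepG2 suspension was seeded, allowed 5 h at 37 C/5% CO2, dosed by pintool with compounds, positive and negative controls, and imaged for fluorescence across 40 h.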
Assay [6] is described as follows: qHTS RealTime-Glo MT Cell Viability Assay in HepG2 cells - 32 hour (AID 1224877). Also: nearly all actives have a fitted effect of over 55% in size. Also: potency is read from the fitted curve at half-maximal effect. In short, it runs like this:
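Luminescence read-out: viable HepG2 cells reduce a prosubstrate to a NanoLuc substrate, giving a signal proportional to live cell number. Reads taken at 0, 8, 16, 24, 32 and 40 h of compound exposure at 37 C.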

Assay [7] is described as follows: A CellTox Green Cytotoxicity Assay to monitor cytotoxicity in HepG2 cells - 24 hour (AID 1224878). Also: nearly all actives have a fitted effect of over 45% in size. Also: potency is read from the fitted curve at half-maximal effect. In short, it runs like this:
as §2

Assay [8] is described as follows: A CellTox Green Cytotoxicity Assay to monitor cytotoxicity in HepG2 cells - 40 hour (AID 1224879). Also: nearly all actives have a fitted effect of over 40% in size. Also: potency is read from the fitted curve at half-maximal effect. The gist of the method: as §2
Assay [9] can be described thus: qHTS RealTime-Glo MT Cell Viability Assay in HEK293 cells - 0 hour (AID 1224880). Also: nearly all actives have a fitted effect of over 45% in size. Also: potency is read from the fitted curve at half-maximal effect. In short, it runs like this:
as §1

The structures appear in SMILES notation. Records with an inconclusive call do not appear. A number with no mark means an inactive call. Calls of active or inactive are those of the source. Calls follow the shape of the dose curve; as a rule, active = well fitted curve in the direction sought with a large enough effect in the repeat runs; inconclusive = weak or mixed curves; inactive = no such curve, though single readings can be large; an effect the other way counts as inactive or inconclusive.
% is scaled to controls: 0 for no effect and ±100 for the full control effect.

Consider `CO/N=C(/C(=O)N[C@@H]1C(=O)N2C(C(=O)O)=C(COC(N)=O)CS[C@H]12)c1ccco1`, for which the Potency result in assay [1], in assay [2], in assay [4], in assay [5], in assay [6] and in assay [7] was “inactive” each time. The Potency result in [8] and in [9] was “inactive” each time. For the same molecule, in assay [3], the max response was 10.8%.
Turning to `CC(C)C=O`, the Potency result in assay [1], in [2], in [4], in assay [5], in [6] and in [7] was “inactive” throughout. Moreover, the Potency result in assay [8] and in assay [9] was “inactive” in each case. The max response in [3] is 0.0745%.
As to `O=C(CCc1ccc(O)cc1)c1c(O)cc(O)cc1O`, the Potency in [1] was 25.1 µM (active); in [3], 39.8 µM (active); in assay [9], 39.8 µM (active). Also, the Potency entry in assay [2], in assay [4], in assay [5], in [6], in assay [7] and in [8] was “inactive” throughout.
For `CC(=O)NC1(c2cccc(F)c2)CCN(CC[C@@]2(c3ccc(Cl)c(Cl)c3)CN(c3ccccc3)C(=O)CO2)CC1`, the Potency in assay [1] was 17.4 µM (active); in assay [3], 17.4 µM (active); in assay [6], 43.8 µM (active); in assay [8] it was 43.8 µM (active).
Take `CN(C)CCC=C1c2ccccc2C=Cc2ccccc21`: the Potency result in assay [1], in [2], in [4] and in [6] was “inactive” in each case. Further, the Potency in [5], in assay [7] and in assay [8] was 23.9 µM (active) throughout.
In the case of `CCCCC(CC)COP(=O)(O)O` (stereo not given), the Potency entry in [1], in [2], in assay [5], in [6], in [7] and in [8] was “inactive” throughout. Besides, the Potency entry in [9] was “inactive”.
As to `C(=C\c1ccccc1)/c1ccccc1`, the Potency result in assay [2], in assay [5], in assay [6], in assay [7], in [8] and in [9] was “inactive” throughout. Besides, the max response in assay [3] was 7.61%.
Regarding `COC(=O)[C@H]1[C@H]2C[C@@H]3c4[nH]c5cc(OC)ccc5c4CCN3C[C@H]2C[C@@H](OC(=O)/C=C/c2ccc(O)c(OC)c2)[C@@H]1OC`, the Potency is 16.9 µM (active) in assay [4], 23.9 µM (active) in assay [5], 26.8 µM (active) in assay [7] and 23.9 µM (active) in assay [8]. Also, the Potency entry in assay [6] and in assay [9] was “inactive” in each case.
Consider `O=C=Nc1cccc(C(F)(F)F)c1`, for which the Potency entry in assay [1], in assay [2], in [5], in assay [6], in [7] and in assay [8] was “inactive” each time. The Potency entry in assay [9] is “inactive”.
As for `Brc1cc2ccccc2c2ccccc12`, the Potency entry in [2], in assay [4], in assay [5], in assay [6], in assay [7] and in assay [9] was “inactive” in each case. Besides, the Potency in assay [8] is 39.2 µM (active).
Consider `COc1ccccc1NC(=O)c1cc2ccccc2cc1O`, for which the values for the Potency in assay [1] and in [3] were 24.5 µM (active) and 34.7 µM (active), respectively. In addition, the Potency result in [4], in assay [5], in [7] and in assay [9] was “inactive” throughout.
Regarding `COc1cc(C(=O)NC2CCN(C)CC2)ccc1Nc1ncc2c(n1)N(C1CCCC1)CC(F)(F)C(=O)N2C`, the Potency in assay [1] is 2 µM (active); in assay [3], 0.0179 µM (active); in assay [4], 20 µM (active); in assay [5], 44.9 µM (active); in assay [6], 40 µM (active); in [7] it was 40 µM (active). The Potency in assay [8] is 22.5 µM (active). For the same molecule, the Potency result in assay [9] was “inactive”.
`OC1(c2ccccc2)CCNCC1`: the Potency result in assay [2], in assay [4], in [5], in assay [6], in [7] and in assay [8] was “inactive” each time. In addition, the Potency entry in assay [9] was “inactive”. Also, in [3], the max response is 5.53%.
Take `O=C1c2ccccc2C(=O)N1CCc1noc(-c2ccc(CN3CCCCCC3)s2)n1`: the Potency in [3] was 20.1 µM (active); in [5], 20.1 µM (active); in [7], 31.8 µM (active); in assay [8] it was 35.7 µM (active). In addition, the Potency entry in assay [4], in assay [6] and in assay [9] was “inactive” in each case.
Turning to `CN1C(=O)N(c2ccccc2Br)Cc2cnc(Nc3ccc4c(c3)OCC(CO)O4)nc21` (stereo not given), the Potency in assay [1] is 6.92 µM (active); in assay [3] it was 4.36 µM (active). The Potency entry in assay [4], in assay [5] and in assay [9] was “inactive” in each case.
With `Clc1ccc(Nc2nnc(Cc3ccncc3)c3ccccc23)cc1`, the Potency entry in [2], in [4], in assay [5], in [6], in [7] and in assay [8] was “inactive” throughout. Further, the Potency entry in assay [9] is “inactive”. In addition, the Potency in assay [3] was 19 µM (active).
Take `Cc1cc(O)c(C)c(C)c1O`: the Potency result in assay [2], in assay [5], in assay [6], in assay [7], in assay [8] and in [9] was “inactive” each time.
`O=C1Cc2cc(Cl)ccc2N1`: the Potency result in [2], in assay [4], in assay [5], in assay [6], in [7] and in assay [8] was “inactive” in each case.
As for `O=c1cc(-c2ccccc2)oc2ccc3ccccc3c12`, the Potency entry in assay [2], in assay [4], in assay [6] and in assay [9] was “inactive” in each case. For the same molecule, the max response in assay [3] was -4.42%. For the same molecule, the values for the Potency in [5], in assay [7] and in [8] were 24.5 µM (active), 24.5 µM (active) and 17.4 µM (active), respectively.
On to `C[C@@H](CN(C)C)CN1c2ccccc2Sc2ccccc21`, for which the Potency result in [2] and in assay [4] was “inactive” throughout. The Potency in [3] is 23.9 µM (active); in assay [5], 23.9 µM (active); in assay [7] it was 26.8 µM (active); in assay [8], 26.8 µM (active).
